# The list is not random: actives were taken first. Their share in the collection is about 1.9%.
# IEC-6 tox: kills IEC-6 intestinal cells in KLF5 counter-screen | IEC-6 cytotoxicity, luminescence viability | inhibition, % at 5 µM | hit rate 0.78% among 290,000; in the data active = inhibition above about 22%
# BaF3 parental: reduces parental Ba/F3 cell viability, JAK2V617F counter-screen; CellTiter-Glo ATP luminescence; inhibition, % at 5.6 µM; hit rate 1.1% among 220,000; AID 1486;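 active = inhibition above a per-campaign cutoff, the mean inhibition of all tested compounds plus 3 SD, cut at about 27% in these data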
# KLF5 inhibitor: inhibitors of KLF5 expression | DLD-1 KLF5 promoter-luciferase reporter, luminescence | inhibition, % at 5 µM | hit rate 0.23% among 290,000;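 active = inhibition above a per-plate limit of that plate's mean compound inhibition plus 3 SD, cut at about 60% in these data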;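 also: higher means less KLF5 promoter-driven luciferase light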
# APP transl inh: APP translation inhibition; SH-SY5Y APP 5'UTR-luciferase reporter, luminescence; inhibition, % at 2 µM; hit rate 0.82% among 190,000; AID 1285;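 active = inhibition above a set limit, derived from the sample mean plus 3 SD, cut at about 45% in these data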
# Ba/F3 V617F tox: loss of viability in JAK2V617F-driven Ba/F3 cells; inhibition, % at 5.6 µM; hit rate 1.1% among 220,000; Ba/F3 EpoR-JAK2V617F viability, ATP luminescence; AID 1446;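 active = inhibition above the campaign mean plus 3 SD over all tested compounds, cut at about 24% in these data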;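 also: cytokine-independent growth of Ba/F3 cells driven by EpoR plus mutant JAK2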
# Hits are given with their value; . = inactive; / = no result shown.
SMILES,IEC-6 tox,BaF3 parental,KLF5 inhibitor,APP transl inh,Ba/F3 V617F tox
Cc1cc[n+](CC(=O)N2CCCc3ccccc32)cc1,.,.,.,.,.
O=C(NC1CC1)c1ccc(CSCc2ccccc2Cl)o1,.,/,.,/,/
Cc1c(Cl)cccc1N=C(N)N=C(N)N,.,81.4,.,.,.
O=c1[nH]c2ccccc2n1C1CCCCC1,.,.,.,64,.
COn1c(C)c(C(C)=O)c2c3nonc3ccc21,.,96,.,.,.
CC1=C/C(=N\OS(=O)(=O)c2ccccc2)C(C)=CC1=O,.,100,.,95,97
COc1ccc(-c2cn(-c3ccc(Br)cc3)c3[n+]2CCS3)cc1,.,78,.,.,65
O=C(c1ccc(F)cc1)C(CN1CCOCC1)c1ccccc1 (stereo not given),.,.,.,94.8,.
C/C(=N\NC(=O)CNC(=O)C1COc2ccccc2O1)c1ccco1 (stereo not given),.,/,.,/,/
N/C(=N\OC(=O)c1ccc2ccccc2c1)c1ccccc1Cl,.,/,.,/,/
COc1ccc(NC(=O)C(=O)NNC(=O)c2cccs2)cc1,.,.,.,64,.
COc1cc(C2C(C#N)=C(N)Oc3cc(O)ccc32)cc(OC)c1OC (stereo not given),.,.,.,94.5,.
Cc1ccsc1/C=N/NC(=O)Cn1cnc2ccccc21,.,.,.,.,.
CC(Sc1ccc(Cl)cc1)C(=O)NNC(=O)c1ccccc1O (stereo not given),.,/,.,/,/
CN(C)S(=O)(=O)c1ccc(C(=O)OCCCN=C2NS(=O)(=O)c3ccccc32)cc1,.,.,.,45.1,.
COc1cccc(CNC(=O)c2ccc(NC(=O)C3=CSCCO3)cc2)c1,.,/,.,/,/
CCOCCCNC(=O)c1cn(C)c2ccc(S(=O)(=O)N3CCCC3)cc2c1=O,.,/,.,/,/
O=S(=O)(c1ccc2c(c1)OCCO2)N1CCN(c2ncnc3sccc23)CC1,.,78,.,.,44
CCN(CC)Cc1c(O)ccc2c(-c3ccccc3)cc(=O)oc12,.,.,.,.,.
COC(=O)c1c(NC(=O)C(=O)NCC2CCCO2)sc2c1CC(C)(C)OC2 (stereo not given),.,/,.,/,/
Cn1nc(CC(=O)N2CCN(c3ccccc3)CC2)c2ccccc2c1=O,.,.,.,.,.
O=C(O)CCC(=O)NNc1nc2ccccc2nc1-c1ccccc1,.,90,.,.,.
N#CC(C#N)=C1C=CC=CN1/C(=C\c1ccco1)C(=O)c1ccc(-c2ccccc2)cc1,.,.,.,91.7,.
COc1ccccc1CC(=O)Nc1cccc(S(=O)(=O)N2CCOCC2)c1,.,/,.,/,/
C=C(C)CSc1nc2sc3c(c2c(=O)n1C1CCCCC1)CCN(C)C3,.,54.5,.,/,50.6
SMILES,IEC-6 tox,BaF3 parental,KLF5 inhibitor,APP transl inh,Ba/F3 V617F tox
O=C(COC(=O)c1cc([N+](=O)[O-])ccc1N1CCOCC1)Nc1ccc(Cl)cc1,.,/,.,/,/
COc1ccccc1-n1nc(C(=O)O)c2ccccc2c1=O,.,69.0,.,.,.
CC1CCN(c2ccc([N+](=O)[O-])cc2C(=O)O)CC1,.,.,.,.,.
COCCCN=C1NN=C(c2cc(C)n(Cc3ccccc3Cl)c2C)CS1,.,.,.,76,.
Cc1ccc(C(C)C)c(OCC(=O)NN=C2CCCCCCC2)c1,.,.,.,85.5,.
O=C(c1cc(COc2ccc(F)cc2Cl)on1)N1CCN(c2cnccn2)CC1,.,/,.,/,/
COc1ccc(-c2cn(-c3ccc(Cl)cc3)c3[n+]2CCCCC3)cc1,.,68,.,/,71
C[N+]1(C)CC2=Cc3ccccc3CC2C1 (stereo not given),.,.,.,.,.
N#C/C(=C\c1ccccc1OCC(=O)O)c1nc2ccccc2[nH]1,.,/,.,/,/
CCC1=C(c2ccc(C)cc2)S(=O)(=O)N=C1N1CCC(C(=O)NCCCN2CCCCC2)CC1,.,/,.,/,/
Clc1ccc(-c2cn3nc4c(nc3n2)CCCC4)cc1,.,.,.,.,.
Cc1ccc(-c2nnn(CC(=O)NC3CC4CCC3C4)n2)cc1 (stereo not given),.,.,.,.,.
CCOc1ccc2c(c1)OC(c1ccc(C)cc1)(C(F)(F)F)NC2=O (stereo not given),42.4,51.3,.,94.7,58.0
COc1ccc2nc(C)cc(SCC(=O)NNC(=O)COc3ccccc3)c2c1,.,.,.,.,.
Cc1cc(C)c2sc(NC(=O)C3=COCCO3)nc2c1,.,/,.,/,/
COCCOC1CCN(C(=O)c2cc(COc3ccc(F)cc3F)on2)CC1,.,/,.,/,/
CS(=O)(=O)N(CC(N)=O)c1cccc(Br)c1,.,92.6,.,.,.
Cc1ccc(NC(=O)Cc2nn(C)c(=O)c3ccccc23)cc1F,.,.,.,.,.
Cc1oc(-c2ccccc2Cl)nc1CS(=O)CC(=O)NCc1ccccc1Cl (stereo not given),.,/,.,/,/
O=C(O)CSc1ncnc2sc3c(c12)CCCC3,.,89.8,.,.,.
COc1ccc(-c2nc(NC(=O)C3CC(=O)N(c4ccc5c(c4)OCCO5)C3)sc2C)cc1 (stereo not given),.,53.0,.,.,44.7
CSc1nc2sc3c(c2c(=O)n1C1CCCCC1)CCN(C)C3,.,.,.,.,.
COc1ccc(N2C(=O)CC(Sc3nnc(-c4ccccc4)o3)C2=O)cc1 (stereo not given),.,.,.,46,.
COc1ccc(Nc2nc(-c3c(C)nc4ncccn34)cs2)cc1,86,83,84,94,83
O=C(O)CCC(=O)Nc1nc2nccc(-c3ccccc3)n2n1,.,.,.,/,.
SMILES,IEC-6 tox,BaF3 parental,KLF5 inhibitor,APP transl inh,Ba/F3 V617F tox
Cc1c(NC(=O)C(C)OC(=O)c2ccc([N+](=O)[O-])s2)c(=O)n(-c2ccccc2)n1C (stereo not given),.,.,.,.,.
CCCCN(CC)Cc1c(O)ccc2c(-c3ccccc3)cc(=O)oc12,.,29,.,/,.
NC(=O)C(=CNc1nc(-c2ccc(Cl)c(Cl)c2)cs1)C(N)=O,.,.,.,/,.
O=C(CSc1ccc(Cl)cc1)Nc1ccccc1N1CCN(C(=O)c2ccccc2)CC1,.,67.7,.,.,.
Cc1ccc(N2CCN(C(=O)c3ccccc3)CC2)c(C)c1,.,.,.,.,.
CCC(=O)c1ccc(OCC(O)Cn2c(C)nc3ccccc32)cc1 (stereo not given),.,44,.,.,42
CC1CCC(C(C)C)C(OC(=O)COC(=O)c2cccn2C)C1 (stereo not given),.,.,.,.,.
COc1ccc(S(=O)(=O)N2CCCCC2)cc1NC(=O)c1ccc([N+](=O)[O-])o1,.,.,.,56,.
Cc1ccc(Nc2c(-c3ccccn3)nc3ccc(C)cn23)cc1,.,.,.,60,.
Clc1ccc(-c2cn(-c3ccc(Cl)cc3)c3[n+]2CCCCC3)cc1,.,62,.,/,46
O=Cc1s/c(=N\S(=O)(=O)c2ccccc2)n(CCCCl)c1Cl,.,.,.,95,.
CCOC(=O)c1cccc(N2C(N)=NC(N)=NC2(C)C)c1,.,96,.,.,73
Cc1ccccc1OCc1n(CC(=O)OC2CC(C)CCC2C(C)C)c2ccccc2[n+]1C (stereo not given),.,79.8,.,.,100.7
COCCNc1nc2c(c(=O)n(C)c(=O)n2C)n1Cc1cccc(C)c1,.,43,.,.,45

# Source: PubChem BioAssay (several laboratories)
